Source: PubChem BioAssay (Tox21)
Results filed as inconclusive are left out. Where a call stands in place of a potency, no number is given. Values without a mark were called inactive. Activity calls are given as the source filed them. Calls come from the whole dose curve; as a rule, active = well fitted activation curve with a large enough effect in the repeat runs; inconclusive = weak or mixed curves; inactive = flat fitted curve, though single readings scatter.

Assay: A CellTox Green Cytotoxicity Assay to monitor cytotoxicity in HepG2 cells - 16 hour (AID 1224876); note: nearly all actives have a fitted effect of over 45% in size
Conditions: CellTox Green fluorescence; series mostly up to 76.8 µM
From the text: National Center for Advancing Translational Sciences [NCATS]
NIH Chemical Genomics Center [NCGC]
U.S. Environmental Protection Agency [EPA]
National Institutes of Environmental Health Sciences [NIEHS]
National Toxicology Program [NTP]
Cell-based models are critical for drug discovery. Determining the natural cytotoxic effects resulting from test compounds is an essential research activity. A CellTox Green Cytotoxicity Assay to monitor cytotoxicity in real time of continues cell culture during 40 hours of the compound treatment was used to screen Tox21 10K library compounds in HepG2 cells. CellTox Green Cytotoxicity Assay is a nonlytic, homogeneous, biofluorescent method to measure cytotoxicity in cell culture after experimental manipulation. The assay system uses a proprietary asymmetric cyanine dye that is excluded from viable cells but preferentially stains the dead cell's DNA. […] Viable cells produce no appreciable increases in fluorescence. Therefore, the fluorescence signal produced by the binding interaction with dead cell DNA is proportional to cytotoxicity.
The mixture of HepG2 cell suspension and reagents were dispensed at 600cells/6 ul/well in 1536-well tissue culture treated black solid bottom plates using a Multidrop dispenser. After the assay plates were incubated at a 37 C/5% CO2 incubator for 5 hours, 23 nL of compounds dissolved in DMSO, positive and negative controls was transferred to the assay plate by a pintool work station. The plates were incubated at 37 C for 40 hours. The fluorescence intensity were measured at 0h, 8h, 16h, 24h, 32h and 40h time points using ViewLux plate reader during compound treatment.
Potency is the fitted concentration of half-maximal effect.

Row | SMILES | Potency | cytotoxicity increase
1 | CC(NCCC(c1ccccc1)c1ccccc1)c1ccccc1 (stereo not given) | 23.9 µM (active) | –
2 | c1ccc2c(c1)CCC2 | inactive | –
3 | O=C(c1ccccc1)c1cc(Cl)ccc1O | inactive | –
4 | NC(=O)c1ccccc1N | inactive | –
5 | CCN=C1C=CC(=C(c2ccc(N(CC)CC)cc2)c2ccc(N(CC)CC)cc2)c2ccccc21 | 19.4 µM (active) | –
6 | CCCCOCC | inactive | –
7 | CC[N+](CC)(CC)Cc1ccccc1 | inactive | –
8 | CCCOc1sc(C(=O)N2CCC(c3cc(CN)ccc3F)CC2)c(C)c1Br | 20 µM (active) | –
9 | C=C(c1ccc(C(=O)O)cc1)c1cc2c(cc1C)C(C)(C)CCC2(C)C | 24.5 µM (active) | –
10 | COc1ccccc1OCCNCC(O)COc1cccc2[nH]c3ccccc3c12 (stereo not given) | 23.9 µM (active) | –
11 | CNC(=S)NN | inactive | –
12 | O=Nc1ccc(NO)cc1 | inactive | –
13 | CN1[C@@H]2CC[C@H]1CC(OC(=O)C(CO)c1ccccc1)C2 (stereo not given in full) | inactive | –
14 | COC(=O)NCCC[Si](OC)(OC)OC | inactive | –
15 | CCCCCCCCCCCCCCCCCO | – | 1.01% [at 15.8 µM]
16 | CCC(C)C(=O)OC (stereo not given) | inactive | –
17 | Brc1ccccn1 | inactive | –
18 | CCCC(=O)OCC(COC(=O)CCC)OC(=O)CCC | inactive | –
19 | CCCSS/C(CCO)=C(\C)N(C=O)Cc1cnc(C)nc1N | inactive | –
20 | CCOC(=O)COc1ccc(C)cc1 | inactive | –

Row | SMILES | Potency | cytotoxicity increase
21 | Clc1cccnc1 | inactive | –
22 | Cc1c(C(=O)O)cccc1[N+](=O)[O-] | inactive | –
23 | CCCCCCCC/C=C\CCCCCCCC(=O)N(C)CC(=O)O | inactive | –
24 | Nc1cc(Cl)c([N+](=O)[O-])cc1O | inactive | –
25 | Clc1ccccc1CN1CCc2sccc2C1 | inactive | –
26 | CC(C)(c1cc(Br)c(OCCO)c(Br)c1)c1cc(Br)c(OCCO)c(Br)c1 | inactive | –
27 | C=CC(=O)OCCC#N | inactive | –
28 | O=S(O)O | – | -6.63% [at 15.8 µM]
29 | C[n+]1c2cc(N)ccc2cc2ccc(N)cc21 (tested in a mixture with another compound) | 23.9 µM (active) | –
30 | CCCCCCCCCCCCCc1ccccc1 | inactive | –
31 | C(=C/c1ccccc1)/c1ccccc1 | inactive | –
32 | Brc1ccccc1-c1ccccc1 | 41.3 µM (active) | –
33 | CCOCN(C(=O)CS(=O)(=O)O)c1c(C)cccc1CC | inactive | –
34 | CC(COC(=O)c1ccccc1)OC(=O)c1ccccc1 (stereo not given) | inactive | –
35 | CN(Cc1cc(Br)cc(Br)c1N)C1CCCCC1 | 19 µM (active) | –
36 | CCc1c(Br)c(Br)c(Br)c(Br)c1Br | inactive | –
37 | O=S(=O)(O)c1cc(S(=O)(=O)O)c2ccc3c(S(=O)(=O)O)cc(S(=O)(=O)O)c4ccc1c2c43 | – | -4.69% [at 15.8 µM]
38 | CCCCCCCC(=O)OCC | inactive | –
39 | O=C(O)CCCCCCC(=O)O | inactive | –
40 | CC1=CP(=O)(c2ccccc2)CC1 (stereo not given) | inactive | –
